molecular target: Glucocorticoid receptor (Homo sapiens) (UniProt P04150); assay: GR-GFP Redistribution (AID 450); settings: U2OS GR-GFP nuclear translocation, laser cytometry, 2 h
Potency is the fitted concentration of half-maximal effect.

Sequence of Glucocorticoid receptor (Homo sapiens) (P04150 whole entry, looked up, the tested form may be a part): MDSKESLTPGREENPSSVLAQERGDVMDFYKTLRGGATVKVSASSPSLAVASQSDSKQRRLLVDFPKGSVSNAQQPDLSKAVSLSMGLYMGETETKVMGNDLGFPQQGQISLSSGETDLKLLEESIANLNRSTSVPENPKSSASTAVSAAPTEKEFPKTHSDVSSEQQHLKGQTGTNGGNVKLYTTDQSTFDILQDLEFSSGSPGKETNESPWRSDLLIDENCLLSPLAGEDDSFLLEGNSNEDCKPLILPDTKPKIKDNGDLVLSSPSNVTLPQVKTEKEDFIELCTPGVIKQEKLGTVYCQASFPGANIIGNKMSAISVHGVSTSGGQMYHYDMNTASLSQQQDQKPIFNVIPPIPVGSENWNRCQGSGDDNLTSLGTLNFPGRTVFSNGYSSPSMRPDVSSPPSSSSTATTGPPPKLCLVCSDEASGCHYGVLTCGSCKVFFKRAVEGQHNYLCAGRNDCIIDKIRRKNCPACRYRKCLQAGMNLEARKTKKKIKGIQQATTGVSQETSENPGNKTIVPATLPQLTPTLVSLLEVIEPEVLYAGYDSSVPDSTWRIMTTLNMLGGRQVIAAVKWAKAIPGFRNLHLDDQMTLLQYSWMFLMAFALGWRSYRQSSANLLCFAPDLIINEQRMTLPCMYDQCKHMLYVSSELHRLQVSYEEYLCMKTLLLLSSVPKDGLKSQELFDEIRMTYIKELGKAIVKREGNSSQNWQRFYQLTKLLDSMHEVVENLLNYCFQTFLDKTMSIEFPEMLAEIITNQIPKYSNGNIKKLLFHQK

Potency, inactive:
CN(C)C(=O)c1ccc(-c2ccc3ncnc(N(C)Cc4ccco4)c3c2)cc1 > 46 µM
Cc1ccccc1-c1nccc(-n2ccnc2)n1 > 46 µM
CN(C)Cc1ccccc1-c1nccc(NC2CC2)n1 > 46 µM
c1ccc2c(NC3CC3)nc(-c3ccoc3)nc2c1 > 46 µM
N#Cc1cccc(-c2cc(-n3ccnc3)ncn2)c1 > 46 µM
CN(C)C(=O)c1ccc(-c2ccc3ncnc(Nc4ccccc4)c3c2)cc1 > 46 µM
COc1cccc(-c2cncnc2NCCc2cnc[nH]2)c1 > 46 µM
FC(F)(F)c1ccccc1-c1cncnc1NCCc1cnc[nH]1 > 46 µM
CN(Cc1ccco1)c1ccnc(-c2ccoc2)n1 > 46 µM
COc1cccc(-c2nc(NCc3cnc(C)cn3)c3ccccc3n2)c1 > 46 µM
c1cncc(-c2ccc3ncnc(N4CCNCC4)c3c2)c1 > 46 µM
CN(C)C(=O)c1ccc(-c2cncnc2NCCN2CCOCC2)cc1 > 46 µM
COc1ccc2[nH]cc(CCNc3cc(-c4ccccc4CN(C)C)ncn3)c2c1 > 46 µM
COc1ccc2[nH]cc(CCNc3ccnc(-c4ccccc4C)n3)c2c1 > 46 µM
CC(=O)NCCNc1nc(-c2ccc3c(c2)OCO3)nc2ccccc12 > 46 µM
c1csc(CNc2nc(-c3ccc4c(c3)OCO4)nc3ccccc23)c1 > 46 µM
N#Cc1cccc(-c2cc(NCc3cccnc3)ncn2)c1 > 46 µM
c1ccc(Nc2ncncc2-c2ccc3c(c2)OCO3)cc1 > 46 µM
COc1ccc2[nH]cc(CCNc3ncncc3-c3ccc(C(=O)N(C)C)cc3)c2c1 > 46 µM
c1ncc(-c2ccc3c(c2)OCO3)c(NCCc2cnc[nH]2)n1 > 46 µM
Fc1ccc(Nc2nc(-c3ccoc3)nc3ccccc23)cc1 > 46 µM
CCNc1ncc2nc(-c3ccc(Cl)cc3)c(=O)n(Cc3cccs3)c2n1 > 9.22 µM
COc1ccc(CNc2ccnc(-c3cccc(NS(C)(=O)=O)c3)n2)c(OC)c1 > 46 µM
COc1ccc(CNc2ccnc(-c3ccccc3Cl)n2)c(OC)c1 > 46 µM
CN(C)C(=O)c1ccc(-c2nccc(NCc3cccnc3)n2)cc1 > 46 µM
c1ccc(CNc2ncncc2-c2ccoc2)cc1 > 46 µM
COc1ccc2[nH]cc(CCNc3ccnc(-c4ccoc4)n3)c2c1 > 46 µM
Clc1ccccc1-c1nc(NCCN2CCOCC2)c2ccccc2n1 > 46 µM
COCCNc1nc(-c2ccccc2C(F)(F)F)nc2ccccc12 > 46 µM
CN(Cc1ccco1)c1cc(-c2cccnc2)ncn1 > 46 µM
FC(F)(F)c1ccccc1-c1cc(NCc2cccs2)ncn1 > 46 µM
COc1ccc2[nH]cc(CCNc3ncnc4ccc(-c5c(C)noc5C)cc34)c2c1 > 46 µM
CC(=O)NCCNc1ncnc2ccc(-c3ccc(C(=O)N(C)C)cc3)cc12 > 46 µM
CCNc1ncc2nc(-c3ccccc3)c(=O)n(Cc3cccc(OC)c3)c2n1 > 9.22 µM
COCCNc1ccnc(-c2c(C)noc2C)n1 > 46 µM
COc1ccc2[nH]cc(CCNc3nc(-c4ccccc4CN(C)C)nc4ccccc34)c2c1 > 46 µM
CN(C)C(=O)c1ccc(-c2nccc(-n3ccnc3)n2)cc1 > 46 µM

molecular target: Glucocorticoid receptor (Homo sapiens) (UniProt P04150); assay: GR-EFC Redistribution (AID 451; calls by dose curve); settings: CHO-K1 GR-EFC translocation, beta-gal luminescence, 2 h
Method in brief: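 CHO-K1 cells stably expressing nuclear-localized β-gal enzyme acceptor and GR fused C-terminally to the enzyme donor fragment; ligand-driven nuclear translocation restores β-gal by complementation. Compounds titrated up to 46 uM final, 2 h at 37 °C; luminescence read.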

Potency, inactive:
CN(C)C(=O)c1ccc(-c2ccc3ncnc(N(C)Cc4ccco4)c3c2)cc1 > 46 µM
Cc1ccccc1-c1nccc(-n2ccnc2)n1 > 46 µM
CN(C)Cc1ccccc1-c1nccc(NC2CC2)n1 > 46 µM
c1ccc2c(NC3CC3)nc(-c3ccoc3)nc2c1 > 46 µM
N#Cc1cccc(-c2cc(-n3ccnc3)ncn2)c1 > 46 µM
CN(C)C(=O)c1ccc(-c2ccc3ncnc(Nc4ccccc4)c3c2)cc1 > 46 µM
COc1cccc(-c2cncnc2NCCc2cnc[nH]2)c1 > 46 µM
FC(F)(F)c1ccccc1-c1cncnc1NCCc1cnc[nH]1 > 46 µM
CN(Cc1ccco1)c1ccnc(-c2ccoc2)n1 > 46 µM
COc1cccc(-c2nc(NCc3cnc(C)cn3)c3ccccc3n2)c1 > 46 µM
c1cncc(-c2ccc3ncnc(N4CCNCC4)c3c2)c1 > 46 µM
CN(C)C(=O)c1ccc(-c2cncnc2NCCN2CCOCC2)cc1 > 46 µM
COc1ccc2[nH]cc(CCNc3cc(-c4ccccc4CN(C)C)ncn3)c2c1 > 46 µM
COc1ccc2[nH]cc(CCNc3ccnc(-c4ccccc4C)n3)c2c1 > 46 µM
CC(=O)NCCNc1nc(-c2ccc3c(c2)OCO3)nc2ccccc12 > 46 µM
c1csc(CNc2nc(-c3ccc4c(c3)OCO4)nc3ccccc23)c1 > 46 µM
N#Cc1cccc(-c2cc(NCc3cccnc3)ncn2)c1 > 46 µM
c1ccc(Nc2ncncc2-c2ccc3c(c2)OCO3)cc1 > 46 µM
COc1ccc2[nH]cc(CCNc3ncncc3-c3ccc(C(=O)N(C)C)cc3)c2c1 > 46 µM
c1ncc(-c2ccc3c(c2)OCO3)c(NCCc2cnc[nH]2)n1 > 46 µM
Fc1ccc(Nc2nc(-c3ccoc3)nc3ccccc23)cc1 > 46 µM
CCNc1ncc2nc(-c3ccc(Cl)cc3)c(=O)n(Cc3cccs3)c2n1 > 46 µM
COc1ccc(CNc2ccnc(-c3cccc(NS(C)(=O)=O)c3)n2)c(OC)c1 > 46 µM
COc1ccc(CNc2ccnc(-c3ccccc3Cl)n2)c(OC)c1 > 46 µM
CN(C)C(=O)c1ccc(-c2nccc(NCc3cccnc3)n2)cc1 > 46 µM
c1ccc(CNc2ncncc2-c2ccoc2)cc1 > 46 µM
COc1ccc2[nH]cc(CCNc3ccnc(-c4ccoc4)n3)c2c1 > 46 µM
Clc1ccccc1-c1nc(NCCN2CCOCC2)c2ccccc2n1 > 46 µM
COCCNc1nc(-c2ccccc2C(F)(F)F)nc2ccccc12 > 46 µM
CN(Cc1ccco1)c1cc(-c2cccnc2)ncn1 > 46 µM
FC(F)(F)c1ccccc1-c1cc(NCc2cccs2)ncn1 > 46 µM
COc1ccc2[nH]cc(CCNc3ncnc4ccc(-c5c(C)noc5C)cc34)c2c1 > 46 µM
CC(=O)NCCNc1ncnc2ccc(-c3ccc(C(=O)N(C)C)cc3)cc12 > 46 µM
CCNc1ncc2nc(-c3ccccc3)c(=O)n(Cc3cccc(OC)c3)c2n1 > 46 µM
COCCNc1ccnc(-c2c(C)noc2C)n1 > 46 µM
COc1ccc2[nH]cc(CCNc3nc(-c4ccccc4CN(C)C)nc4ccccc34)c2c1 > 46 µM
CN(C)C(=O)c1ccc(-c2nccc(-n3ccnc3)n2)cc1 > 46 µM
